From PubChem BioAssay (NCATS)
Results filed as inconclusive are left out. A call without a number means that no potency is given here. Activity calls are given as the source filed them. The call rests on the fitted dose curve; in most records, active means well fitted cell-killing curve with a large enough effect; inconclusive means small, poorly fitted or top-dose-only effect, or effect the other way; inactive means no such curve, though single readings can be large or run the other way.

Assay: Quantitative High-Throughput drug screen in 47 multiple myeloma cell lines against the NCATS MIPE library collection: L363_DSMZ cell viability assay (AID 1918984); further: nearly all actives have a fitted effect of over 40% in size
Settings: L363 myeloma viability, CellTiter-Glo ATP luminescence, 48 h; series mostly up to 45.8 µM
From the text: PI: Beverly A. Mock Ph.D.
Laboratory of Cancer Biology and Genetics,
Center for Cancer Research, National Cancer Institute,
National Institute of Health, Bethesda, Maryland
Drug resistance and disease progression are common in multiple myeloma (MM) patients, underscoring the need for new therapeutic combinations. […] We hypothesized that effective combinations would reduce MYC expression and enhance p16 activity. […] These preclinical data identify potentially useful drug combinations for evaluation in drug-resistant MM and reveal potential mechanisms of combined drug sensitivity.
Described herein is the primary MIPE qHTS used to cherrypick compounds. Validated compounds were then further tested for potential synergistic activiy.
[1] Peat TJ, Gaikwad SM, Dubois W, Gyabaah-Kessie N, Zhang S, Gorjifard S, Phyo Z, Andres M, Hughitt VK, Simpson RM, Miller MA, Girvin AT, Taylor A, Williams D, D'Antonio N, Zhang Y, Rajagopalan A, Flietner E, Wilson K, Zhang X, Shinn P, Klumpp-Thomas C, McKnight C, Itkin Z, Chen L, Kazandijian D, Zhang J, Michalowski AM, Simmons JK, Keats J, Thomas CJ, Mock BA. Drug combinations identified by high-throughput screening promote cell cycle transition and upregulate Smad pathways in myeloma. Cancer Lett. 2023 Aug 1;568:216284. doi: 10.1016/j.canlet.2023.216284. Epub 2023 Jun 24. PMID: 37356470; PMCID: PMC10408729.
SEQUENCE No. (e.g., 1, 2, 3, etc.); […] (e.g., Cells, Incubation, Reagent, etc.); VALUE and DESCRIPTION.
1; Cells; 5 uL; white, solid bottom 1536-well Greiner assay plate.
2; Compounds; 23 nL; Kalypsis pin tool (Wako USA) equipped with a 1536-well pin head to transfer to the assay plates.
3; Incubation; 48 hours; 37C incubation.
4; Reagent;5uL; CellTiter Glo (Promega).
5; Detector; 425V; Luminescence; Viewlux PerkinElmer.
NOTES (numbers refer to Sequence numbers above)
1. The cell-based screening methods employed in this study were like those previously published. Briefly, the corresponding myeloma cell lines were screened in 1,536-well plates with 500 cells, 5-uL per well for inhibition of cell viability (assessed by measuring ATP levels with CellTiterGlo).
2. NCATS MIPE 4.0 library of approved and investigational drugs were added using the Kalypsis pin tool. Wells treated with DMSO only for 100% viability and media only for 0% viability were used as controls.
3. The assay plates were covered and incubated for 48 hours in a 37C, 5% CO2 incubator with controlled humidity.
4. After 48 hours, CellTilter-GloTM luminescent substrate mix (Promega) reagent was added to the assay plate and plates we incubated for 5 min at room temperature.
5. Signal was measured as median relative luminescence units on a ViewLux (PerkinElmer) multiplate reader.
[1] Heske CM, Davis MI, Baumgart JT, Wilson K, Gormally MV, Chen L, Zhang X, Ceribelli M, Duveau DY, Guha R, Ferrer M, Arnaldez FI, Ji J, Tran HL, Zhang Y, Mendoza A, Helman LJ, Thomas CJ. Matrix Screen Identifies Synergistic Combination of PARP Inhibitors and Nicotinamide Phosphoribosyltransferase (NAMPT) Inhibitors in Ewing Sarcoma. Clin Cancer Res. 2017 Dec 1;23(23):7301-7311. doi: 10.1158/1078-0432.CCR-17-1121. Epub 2017 Sep 12. PMID: 28899971; PMCID: PMC6636827.
Potency means the concentration at half of the fitted maximal effect.

Row | SMILES | Potency
1 | COc1cc2nc(N3CCN(C(=O)c4ccco4)CC3)nc(N)c2cc1OC | 7.43 µM (active)
2 | CN(C)C(=O)C(CCN1CCC(O)(c2ccc(Cl)cc2)CC1)(c1ccccc1)c1ccccc1 | inactive
3 | O=C1c2c(O)ccc(O)c2C(=O)c2c(NCCNCCO)ccc(NCCNCCO)c21 | 2.35 µM (active)
4 | CC(C)NCC(O)COc1ccc(CCOCC2CC2)cc1 (stereo not given) | inactive
5 | COc1ccccc1OCC(O)CN1CCN(CC(=O)Nc2c(C)cccc2C)CC1 (stereo not given) | inactive
6 | Nc1nc2c(ncn2COC(CO)CO)c(=O)[nH]1 | 20.9 µM (active)
7 | NCCCCCC(=O)O | inactive
8 | CC#C[C@]1(O)CC[C@H]2[C@@H]3CCC4=CC(=O)CCC4=C3[C@@H](c3ccc(N(C)C)cc3)C[C@@]21C | 2.64 µM (active)
9 | CN1C2CCC1CC(OC(=O)C(CO)c1ccccc1)C2 (stereo not given) | inactive
10 | Clc1ccc2c(c1)C(N1CCNCC1)=Nc1ccccc1O2 | inactive
11 | CC(C)Cc1ccc(C(C)C(=O)O)cc1 (stereo not given) | inactive
12 | COc1cc2nc(N3CCN(C(=O)C4COc5ccccc5O4)CC3)nc(N)c2cc1OC (stereo not given) | inactive
13 | CN(C)CCCN1c2ccccc2CCc2ccc(Cl)cc21 | 16.6 µM (active)
14 | CNCCCC12CCC(c3ccccc31)c1ccccc12 | 16.6 µM (active)
15 | CC(C)(C)C(=O)Oc1ccc(S(=O)(=O)Nc2ccccc2C(=O)NCC(=O)O)cc1 | inactive
16 | CN1C(C(=O)Nc2ccccn2)=C(O)c2ccccc2S1(=O)=O | inactive
17 | CC(C)NCC(O)c1ccc(O)c(O)c1 (stereo not given) | 1.87 µM (active)
18 | COC(=O)Nc1nc2ccc(C(=O)c3cccs3)cc2[nH]1 | 0.001 µM (active)
19 | NC(=O)OCC(COC(N)=O)c1ccccc1 | inactive
20 | Cc1cc(C(C)(C)C)c(O)c(C)c1CC1=NCCN1 | inactive

Row | SMILES | Potency
21 | NC(=O)NO | 5.9 µM (active)
22 | CC(=O)OCC(CCn1cnc2cnc(N)nc21)COC(C)=O | inactive
23 | CS(=O)(=O)Nc1ccc([N+](=O)[O-])cc1Oc1ccccc1 | inactive
24 | COc1ccc2c(c1)c(CC(=O)O)c(C)n2C(=O)c1ccc(Cl)cc1 | 18.7 µM (active)
25 | COc1ccc(C2CNC(=O)C2)cc1OC1CCCC1 (stereo not given) | inactive
26 | O=C(c1ccc(F)cc1)C1CCN(CCn2c(=O)[nH]c3ccccc3c2=O)CC1 | inactive
27 | Cc1cn([C@H]2C=C[C@@H](CO)O2)c(=O)[nH]c1=O | inactive
28 | CC(CCc1ccc(O)cc1)NCCc1ccc(O)c(O)c1 (stereo not given) | 18.7 µM (active)
29 | Clc1ccc(C(c2ccccc2Cl)C(Cl)Cl)cc1 (stereo not given) | inactive
30 | CN(C)CCC=C1c2ccccc2C=Cc2ccccc21 | inactive
31 | NS(=O)(=O)c1cc2c(cc1Cl)NCNS2(=O)=O | inactive
32 | Cn1cnc2c1c(=O)[nH]c(=O)n2C | 7.43 µM (active)
33 | N[C@@H](Cc1c[nH]c2ccc(O)cc12)C(=O)O | inactive
34 | CN(C)c1nc(N(C)C)nc(N(C)C)n1 | inactive
35 | C[C@@H]1CC(=O)NN=C1c1ccc(NN=C(C#N)C#N)cc1 | inactive
36 | CCc1cccc2c3c([nH]c12)C(CC)(CC(=O)O)OCC3 (stereo not given) | inactive
37 | C[C@](N)(Cc1ccc(O)c(O)c1)C(=O)O | inactive
38 | COc1cc2c(c(OC)c1OC)-c1ccc(OC)c(=O)cc1[C@@H](NC(C)=O)CC2 | inactive
39 | CN1CCN(CCCN2c3ccccc3Sc3ccc(Cl)cc32)CC1 | 3.32 µM (active)
40 | O=C(C1CCCCC1)N1CC(=O)N2CCc3ccccc3C2C1 (stereo not given) | inactive
